HTT cytoprotect = protects HTT-Q103 PC12 cells, measured by ATP | PC12 HTT-Q103 induced, cytoprotection, ATP luminescence, 40 h | Potency, µM (series often up to 56.4 µM), most hits filed as activators | 230,000 compounds, 0.14% hits | AID 1471; active = well fitted curve in the direction sought with a large enough effect; inconclusive = small, poorly fitted or top-dose-only effect, or another doubt; inactive = no such curve, though single readings can be large; an effect the other way counts as inactive or inconclusive; note: nearly all actives have a fitted effect of over 45% in size
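Rat PC12, Q103 Htt exon1-GFP fusion, ecdysone promoter; tebufenozide inducer 100 nM final; compound titration; qHTS, 1500 cells/well; ATPlite luminescent read.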
HttQ103 aggreg = mutant huntingtin aggregation inhibition. PC12 HttQ103-GFP aggregates, Acumen cytometry, 40 h. Potency, µM (highest dose often 46.1 µM), hits mostly inhibitors. 220,000 compounds, 1.1% hits. AID 1688; active = well fitted curve in the direction sought with a large enough effect; inconclusive = small, poorly fitted or top-dose-only effect, or another doubt; inactive = no such curve, though single readings can be large; an effect the other way counts as inactive or inconclusive; note: nearly all actives have a fitted effect of over 60% in size
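Read-out: GFP aggregate count by laser scanning cytometer (488 nm excitation, 500-530 nm emission, 1–25 µm objects >6 SD above background). Cells: PC12, inducible HTTex1-Q103-GFP, 100 nM tebufenozide; compounds titrated.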
GoLoco inh red = inhibitors of human Gai1-RGS12 GoLoco interaction (red fluorophore). P63096. Gai1:RGS12 GoLoco peptide FP, rhodamine, 10 min. Potency, µM (doses to about 61.6 µM), actives largely listed as inhibitors. 230,000 compounds, 0.44% hits. AID 880; active = well fitted inhibition curve with a large enough effect, not every such curve was filed as active; inactive = no such curve, though single readings can be large or run the other way; note: nearly all actives have a fitted effect of over 30% in size
PNC assembly inh = blocks assembly of the perinucleolar compartment; PC3M PTB-GFP, PNC prevalence imaging, 16 h; hits give low values; activity change (PNC), negative = inhibition, % at 10 µM; 140,000 compounds, 3.1% hits; AID 2417;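 active = readout at or below -70, meaning at least 70% loss of cells showing the perinucleolar compartment, a nuclear body marking cancer cells; inconclusive = readout between -30 and a set limit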
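PC3M cells stably expressing PTB-GFP, 750–1000 cells/well, treated 16 h at 37 °C with compound (23 nl of library stock), in duplicate. After paraformaldehyde fixation and Hoechst stain, imaged at 20x; PNC prevalence scored by image analysis.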
ALDH1A1 block = blocks purified human ALDH1A1 activity; P00352; Purified ALDH1A1, NADH fluorescence, propionaldehyde substrate; Potency, µM (doses to about 75.3 µM), actives largely listed as inhibitors; 220,000 compounds, 7.3% hits
HPGD block = blocks human HPGD enzyme activity | P15428 | purified HPGD, NADH fluorescence kinetic, PGE2 substrate | Potency, µM, usual class: inhibitors | 150,000 compounds, 4.3% hits
Target sequence (P15428 whole entry, looked up): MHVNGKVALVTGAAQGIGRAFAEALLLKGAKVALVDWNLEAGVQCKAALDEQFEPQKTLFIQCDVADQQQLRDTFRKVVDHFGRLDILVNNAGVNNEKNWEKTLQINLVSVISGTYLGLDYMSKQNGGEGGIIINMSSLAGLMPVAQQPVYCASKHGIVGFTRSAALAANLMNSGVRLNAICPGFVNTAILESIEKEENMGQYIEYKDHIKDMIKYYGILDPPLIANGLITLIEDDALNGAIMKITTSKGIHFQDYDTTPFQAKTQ
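20 nM HPGD preincubated 15 min at room temperature with compound in 50 mM Tris-HCl pH 8, 0.01% Tween 20. Started with 1 mM NAD+ and 30 uM prostaglandin E2; NADH fluorescence (360/450 nm) read 5 times over 30-s intervals, last minus first.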
Hits are given with their value; 0 = inactive; ? = inconclusive; - = not tested or not shown; [ ] = remark or other dose. Compounds with a hit are over-represented: about 11% of the library has one in this group of screens. Unless noted, calls come from the whole dose curve; as a rule, active = well fitted inhibition curve with a large enough effect (not every such curve was filed as active); inconclusive = small, poorly fitted or top-dose-only effect, or another doubt; inactive = no such curve, though single readings can be large or run the other way.

SMILES	HTT cytoprotect	HttQ103 aggreg	GoLoco inh red	PNC assembly inh	ALDH1A1 block	HPGD block
Cc1cc(-c2n[nH]c(=S)n2/N=C/c2cccs2)n[nH]1	0[10 µM]	0	0	0	0	?
COc1ccc(Br)cc1C(=O)NC(=S)Nc1ccc(Cl)c(C(=O)O)c1	0	0	0	-	18µM	-
COc1ccc(-c2cc(C(F)F)nn2-c2ccc(S(N)(=O)=O)cc2)cc1F	8.9µM	0	0	-	0	0
CSC1=NCCN1C(=O)c1ccc(S(=O)(=O)N(C)C)cc1	0	0	0	0	?	0
Cc1sc2nc(C(C)C)nc(SCC(=O)N3c4ccccc4CC3C)c2c1C (stereo not given)	0[10 µM]	0	0	-97.0	0	0
O=C(Nc1ccc(Cl)cc1)N1CCCN(c2ccc(C(F)(F)F)cc2[N+](=O)[O-])CC1	0[10 µM]	0[9.22 µM]	0	-	0	-
Cc1ccc(-c2cc(C(F)(F)F)n3ncc(C(=O)N4CCCc5ccccc54)c3n2)cc1	0[10 µM]	0	0	-100	0	0
CC1=C(C(=O)Nc2ccccc2F)C(c2cccs2)NC(=S)N1 (stereo not given)	0	0[9.22 µM]	0	-	12.6µM	-
CC(=O)c1cccc(NC(=S)Nc2ccn(Cc3cccc4ccccc34)n2)c1	-	0	0	-	0.79µM	-
CN(C)CCCCl	0	-	0	-	0	0
CCCNC(=O)NC(=O)CSc1cccc(C(F)(F)F)c1	0[10 µM]	0	0	-	0	-
O=C(NC1CCCCC1)C1Cc2ccccc2CN1S(=O)(=O)c1ccc(F)cc1 (stereo not given)	0[10 µM]	0	0	-100.0	0	0
COc1cc(/C=C/C(=O)N2CCCN(C(=O)/C=C/c3cc(OC)c(OC)c(OC)c3)CC2)cc(OC)c1OC	0	0	0	-	0	-
O=C1C=C(NCCc2cc(Br)c(O)c(Br)c2)C(=O)c2ncccc21	0[10 µM]	-	0[14.2 µM]	-	1.6µM	0
O=C(NCCc1ccccc1)c1oc2ccccc2c1COc1ccccc1	0[10 µM]	14.1µM	0	?	0	0
CNC(=O)c1c(NC(=O)c2nc3ccccc3s2)sc2c1CCC2	0	0	0	?	?	28.2µM
CCN(CC)CCCCn1c(-c2ccccc2)nc2c(Nc3ccccc3)nc(C)nc21	0	-	0	-	0	0
Cc1c(C(=O)Oc2cccc3ccccc23)cnn1-c1ccccc1	0	0	0	0	?	0
N#CCc1c(C#N)c(N)nc(N2CCN(C=O)CC2)c1C#N	0	0	0	-	7.08µM	-
Cc1cc(/C=C2\NC(=S)N(C)C2=O)ccc1N1CCCC1	0	0	0	-	?	-
COC(=O)c1sccc1NC(=O)c1cccnc1	0	0	0	?	0	28µM
O=C(CNC(=O)c1ccc(Oc2ccccc2)cc1)OC1CCCCC1=O (stereo not given)	0	0[9.22 µM]	0	0	22µM	0
CCCN1C(=O)S/C(=C\c2ccc(N3CCOCC3)o2)C1=O	0	?	0	-	0.22µM	-
Cc1ccccc1C(=O)Nc1nnc(CC(=O)N/N=C/c2ccncc2)s1	0[10 µM]	0[9.22 µM]	0	-	-	-
C=CC[C@@H]1C=C[C@H](ON=C(C)C)[C@H](CO)O1	0[10 µM]	-	-	-	0[13.5 µM]	-
SMILES	HTT cytoprotect	HttQ103 aggreg	GoLoco inh red	PNC assembly inh	ALDH1A1 block	HPGD block
CN(c1ccccc1)S(=O)(=O)c1ccc(NC(=O)c2cccs2)cc1	0	0	0	-	0	-
Nc1ncnc2c1ncn2[C@@H]1O[C@H](COP(=O)(O)O)[C@@H](O)[C@@H]1O	0	-	0	-	0	0
COc1cc(CNn2c(C)n[nH]c2=S)cc(Br)c1OCc1ccc(F)cc1	-	0	0	0	28µM	16µM
Cc1ccc(N2/C(=N/c3nc(C)cc(C)n3)NC(=O)CC2C(=O)O)cc1 (stereo not given)	0	0	0	0	0	0
O=C(c1ccco1)N1CCC2(CC1)CN(C(c1ccccc1)c1ccccc1)C2	0	-	0	-	0	0
COc1ccc(OC)c(-c2cc(C3CCN(c4ncccc4[N+](=O)[O-])CC3)[nH]n2)c1	0	0	0	0	?	14µM
CC1CCCCN1C(=O)CSc1nc(C2CC2)nc2c1cnn2-c1ccccc1 (stereo not given)	0[10 µM]	?	0	0	11.2µM	?
CCC(=NCCc1c(C)[nH]c2ccc(C)cc12)C1=C(O)CC(c2ccccc2)CC1=O (stereo not given)	0[10 µM]	?	0	-116	0	0
Cc1ccc(C2=NOC(=O)/C2=C\C=C\c2ccccc2)cc1	0[10 µM]	0	0	-	3.55µM	-
O=C(c1ccncc1)N1CCC2(CCN(Cc3ccccc3)CC2)CC1	0	-	0	-	0	0
